Source: PubChem (National Center for Advancing Translational Sciences (NCATS))
FEN1 inh – qHTS Assay for the Inhibitors of Human Flap endonuclease 1 (FEN1); P39748; Recombinant FEN1 flap cleavage, fluorescence, 15 min; Potency, µM (top dose mostly 114 µM), actives largely listed as inhibitors; actives 0.35% (n = 390,000); AID 588795, 2011; further: nearly all actives have a fitted effect of over 65% in size
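Steps: FEN1 (10 nM) dispensed; compound added by pin tool; 15 min at room temperature; substrate added to 50 nM final; reads at 0 min and 15 min; data normalized and fitted (four-parameter Hill).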
Pol eta inh – qHTS for Inhibitors of Polymerase Eta. Potency, µM (titrated, usually from 114 µM), actives largely listed as inhibitors. recombinant Pol eta, fluorescent DNA replication assay. DNA polymerase eta (Homo sapiens), Q9Y253. actives 1.2% (n = 390,000)
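Pol eta (10 nM) was preincubated with compounds for 15 min at room temperature, after which fluorescent replication substrate (50 nM final) was added to start the reaction. Fluorescence was read kinetically at 0 and 10 min.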
Pol kappa inh – qHTS for Inhibitors of Polymerase Kappa; Potency, µM (series often up to 107 µM), hits mostly inhibitors; AID 588579, 2011; purified Pol kappa, fluorescent DNA synthesis assay, 10 min; actives 0.53% (n = 400,000)
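Pol kappa 10 nM + cpd, 15 min RT; start w/ substrate 50 nM final; fluorescence kinetic read, 0 and 10 min. Neg ctrl: buffer, no enzyme.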
Pol beta inh – qHTS Assay for Inhibitors of DNA Polymerase Beta; Pol beta primer extension/strand displacement, fluorescence kinetic; Potency, µM (top dose mostly 114 µM), hits mostly inhibitors; actives 1.3% (n = 340,000); AID 485314, 2010
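Homogeneous kinetic assay of primer extension and strand displacement by 10 nM Pol beta, preincubated 15 min at room temperature with compound before 50 nM substrate (final) was added. Read at 0 and 10 min; four-parameter Hill fit.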
Pol iota inh – qHTS for Inhibitors of Polymerase Iota. DNA polymerase iota (Homo sapiens), Q9UNA4. Pol iota fluorescent replication assay, 10 min. Potency, µM (series often up to 115 µM), usual class: inhibitors. actives 1% (n = 390,000). AID 588590, 2011
Target sequence (Q9UNA4 whole entry, looked up): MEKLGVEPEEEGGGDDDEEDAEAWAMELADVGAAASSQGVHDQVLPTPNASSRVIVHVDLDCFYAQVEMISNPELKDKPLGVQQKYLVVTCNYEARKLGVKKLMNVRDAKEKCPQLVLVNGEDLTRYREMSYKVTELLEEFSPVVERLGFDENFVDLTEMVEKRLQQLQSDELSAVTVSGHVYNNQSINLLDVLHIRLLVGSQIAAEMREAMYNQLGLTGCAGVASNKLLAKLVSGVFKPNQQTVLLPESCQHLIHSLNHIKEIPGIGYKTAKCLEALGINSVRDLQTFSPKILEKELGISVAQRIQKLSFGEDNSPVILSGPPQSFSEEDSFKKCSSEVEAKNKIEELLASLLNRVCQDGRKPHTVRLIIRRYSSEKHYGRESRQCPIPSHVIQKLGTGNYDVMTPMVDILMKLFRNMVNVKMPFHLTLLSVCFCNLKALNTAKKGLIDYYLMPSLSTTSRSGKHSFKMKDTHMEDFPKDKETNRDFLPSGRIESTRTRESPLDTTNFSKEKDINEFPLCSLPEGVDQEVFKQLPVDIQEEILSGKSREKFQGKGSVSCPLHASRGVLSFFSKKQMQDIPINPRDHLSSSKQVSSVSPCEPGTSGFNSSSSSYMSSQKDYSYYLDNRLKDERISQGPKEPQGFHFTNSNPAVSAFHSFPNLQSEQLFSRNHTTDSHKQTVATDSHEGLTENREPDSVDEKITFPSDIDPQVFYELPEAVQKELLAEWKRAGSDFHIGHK
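Pol iota at 10 nM preincubated 15 min with compounds at room temperature; reaction started with fluorescent substrate, 50 nM final. Fluorescence read kinetically at 0 and 10 min; buffer-only wells as negative control.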
WRN helicase inh – qHTS for Inhibitors of WRN Helicase | Bifunctional 3'-5' exonuclease/ATP-dependent helicase WRN (Homo sapiens), Q14191 | WRN helicase unwinding, fluorescent forked duplex, kinetic | Potency, µM (series often up to 114 µM), usual class: inhibitors | actives 0.46% (n = 360,000) | AID 651768, 2012; further: nearly all actives have a fitted effect of over 55% in size
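Kinetic fluorescence helicase assay: unwinding of a quenched forked DNA duplex (100 nM final) with 2 mM ATP final raises red fluorescence (525/598 nm). Compounds sat 15 min at room temperature with 20 nM WRN beforehand.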
Numbers stand for hits; . = inactive; ? = inconclusive; / = no result shown; [ ] = remark or other dose. Most compounds without a hit are left out; they make up all but 2.4% or so of the library. The call rests on the fitted dose curve; in most records, active means well fitted curve in the direction sought with a large enough effect; inconclusive means small, poorly fitted or top-dose-only effect, or another doubt; inactive means no such curve, though single readings can be large; an effect the other way counts as inactive or inconclusive.

SMILES | FEN1 inh | Pol eta inh | Pol kappa inh | Pol beta inh | Pol iota inh | WRN helicase inh
Oc1ccc(/C=N/Nc2nc(-c3cccnc3)nc3ccccc23)c(O)c1 | . | . | . | ? | ? | .
Oc1ccc(/C=N/Nc2ccnc3cc(Cl)ccc23)c(O)c1O | 45µM | ? | 45µM | 14µM | ? | ?
Oc1ccccc1/C=N/n1c(-c2ccccc2)n[nH]c1=S | . | . | . | . | . | .
CCOc1ccc(C(CC(=O)Nc2ccc(C(=O)OC)cc2)N2Cc3ccccc3C2=O)cc1OC (configuration not stated) | . | . | . | . | . | /
O=c1oc2cc(O)ccc2c2oc3cc(O)ccc3c12 | 40µM | ? | ? | 35µM | ? | ?
O=C(N/N=C/c1ccc([N+](=O)[O-])cc1)c1cccs1 | . | ? | ? | 31.6µM | 70.8µM | .[11.6 µM]
Clc1nssc1=Nc1ccc(Br)cc1 | . | . | . | . | . | 40µM
Cc1c(O)c2ccccc2n(-c2ccccc2)c1=O | . | . | . | / | . | .
O=C(NCc1ccccc1)c1cc(C2CCCN(C(=O)c3ccc4c(c3)CCO4)C2)on1 (configuration not stated) | / | / | / | / | / | .
COC1=C(Br)C(=O)c2ncccc2C1=O | ? | 3.2µM | . | / | 1.3µM | 10µM
O=c1ccc2cc3ccoc3cc2o1 | . | . | . | . | . | .
CCOC(=O)COc1c(Br)cc(C2NC(=O)NC(C)=C2C(C)=O)cc1OC (configuration not stated) | . | 22µM | ? | ? | ? | .
Cc1ccc(CCC(=O)Nc2ccc(S(N)(=O)=O)cc2)o1 | . | 14.1µM | . | . | . | .
Cc1ccc(Cl)cc1NC(=O)Cn1c(=O)n(CCC(=O)NCc2ccc3c(c2)OCO3)c(=O)c2sccc21 | . | . | . | 14µM | . | /
CC(=O)C1=C(O)C(=O)N(Cc2ccccc2)C1c1ccco1 (configuration not stated) | . | 45µM | . | ? | ? | .
CC(C)(C)c1c(Cl)c(O)c(-c2ccccc2)c(=O)n1-c1ccccc1 | . | . | . | . | 1.1µM | 50µM
CCc1ccc(-n2c(=O)c3ccccc3n(CC(=O)NCCc3ccc(OC)c(OC)c3)c2=O)cc1 | . | . | . | . | . | /
O=C1CSC(=S)N1/N=C/c1c(F)cccc1F | . | . | . | . | ? | .
Nc1ccc(C(=O)OCC(=O)Nc2cccc(S(=O)(=O)NC3=NCCCCC3)c2)cc1[N+](=O)[O-] | . | . | . | / | . | .
Cc1sc(-n2cccc2)c(C(=O)O)c1C | . | 89µM | . | ? | ? | .
O=c1oc2cc(O)ccc2c2ccccc12 | . | ? | . | . | . | .
COc1ccc(C(=O)Nc2cccnc2Cl)cc1OC | . | . | . | ? | . | .
Clc1ccc(CN(Cc2ccccc2)C(c2cccs2)c2nnnn2C2CCCC2)cc1 (configuration not stated) | . | . | . | . | . | .
O=c1cc(-c2ccc(O)c(O)c2)oc2cc(O)c([C@@H]3O[C@H](CO)[C@@H](O)[C@H](O)[C@H]3O)c(O)c12 | ? | ? | 20µM | / | 28µM | .
CSc1nc(-c2ccco2)nn1C(=O)c1cccs1 | . | . | . | . | ? | .
SMILES | FEN1 inh | Pol eta inh | Pol kappa inh | Pol beta inh | Pol iota inh | WRN helicase inh
c1coc(-c2nn3c(-c4ccco4)nnc3s2)c1 | . | ? | ? | 28.2µM | ? | ?
Clc1ccc(-c2csc(N/N=C/c3cccnc3)n2)c(Cl)c1 | . | . | . | 79µM | . | .
O=C(CSc1nnc(-c2ccccc2)c(-c2ccccc2)n1)NC1CCCCC1 | . | . | . | . | . | /
CC1S/C(=C(\C#N)C(=O)NCc2ccco2)N(Cc2ccco2)C1=O (configuration not stated) | . | ? | 89µM | . | 22µM | ?
Cc1ccc(-c2cc(C(=O)Oc3ccccc3)c3cccc(C)c3n2)cc1 | . | 50µM | . | ? | ? | /
Cc1csc(-c2nc3ccccc3n2C(C)c2nc3ccccc3[nH]2)c1 (configuration not stated) | / | / | / | / | / | .
CC(=O)Oc1cccc(C2=CC(=O)CC(C)(C)C2=O)c1 | / | . | / | / | / | .
